Data on 98 molecules can be found in PubChem BioAssay AID624330 (Southern Research Specialized Biocontainment Screening …, 2012).

The campaign covered roughly 340,000 compounds. About 2,100 (0.62%) were called active. Only a sample is shown. Potency and affinity values are given separately. Values without a mark were called inactive.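 Rule for the calls: active = first-screen hits whose inhibition reached a set limit at any dose in the follow-up dose series; inconclusive = inhibition above the set first-screen limit but never retested; inactive = the rest.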

In the experiment the target is Rac GTPase-activating protein 1 (Homo sapiens) (UniProt Q9H0H5). The experiment is described as follows: blockers of MgcRacGAP-driven Rac1 GTP hydrolysis – biochemical, ADP Hunter fluorescence, primary and confirmatory, confirmation (AID 624330).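 Note: fluorescence reports GDP produced by GAP-driven GTP hydrolysis.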 Conditions: MgcRacGAP-stimulated Rac1 GTP hydrolysis, at 30 µM, active compounds read high, GST-tagged Rac1 F28L mutant substrate.
Rac GTPase-activating protein 1 (Homo sapiens), sequence (Q9H0H5 whole entry, looked up): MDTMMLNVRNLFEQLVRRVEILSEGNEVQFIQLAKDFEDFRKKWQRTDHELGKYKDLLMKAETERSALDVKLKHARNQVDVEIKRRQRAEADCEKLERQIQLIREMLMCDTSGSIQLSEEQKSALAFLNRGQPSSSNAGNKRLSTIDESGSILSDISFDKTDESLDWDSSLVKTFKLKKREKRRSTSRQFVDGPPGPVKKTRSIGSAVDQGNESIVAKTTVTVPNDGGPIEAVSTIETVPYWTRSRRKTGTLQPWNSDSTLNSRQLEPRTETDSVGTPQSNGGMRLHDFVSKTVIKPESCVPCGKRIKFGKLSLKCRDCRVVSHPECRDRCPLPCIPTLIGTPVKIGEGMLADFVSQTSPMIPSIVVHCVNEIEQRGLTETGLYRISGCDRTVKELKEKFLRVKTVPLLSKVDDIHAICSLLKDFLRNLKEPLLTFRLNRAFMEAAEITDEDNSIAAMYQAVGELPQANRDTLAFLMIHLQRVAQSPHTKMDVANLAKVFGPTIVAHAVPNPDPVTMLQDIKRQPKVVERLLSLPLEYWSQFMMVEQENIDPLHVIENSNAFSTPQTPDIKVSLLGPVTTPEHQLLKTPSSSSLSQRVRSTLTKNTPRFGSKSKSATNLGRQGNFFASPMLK
Consider `Cc1cccc(-n2cnc(C(=O)O)c2)n1`, for which the inhibition is 4.99%.
`Cn1nccc1C(=O)Nc1ccc(Cl)cc1`: the inhibition is -1.74%.
To `CC(=O)Nc1ccc(NC(=O)c2ccnn2C)cc1` belongs 3.95%; to `C=CCN(C(=O)c1csnn1)C(C(=O)NC1CCCC1)c1ccc(F)cc1` (stereo not drawn), 5.68%; to `COc1ccccc1CNC(=O)C[C@@H]1C[C@H]2c3cc(NC(=O)c4ccc5c(c4)OCO5)ccc3O[C@H]2[C@@H](CO)O1`, 13.4%.
Under `COC(=O)C[C@@H]1C[C@H]2c3cc(N(C)C)ccc3O[C@H]2[C@H](CO)O1` stands 18.6%; under `O=C1CN(S(=O)(=O)c2cccc(Cl)c2Cl)c2ccccc2N1`, 4.66%.
To `COc1cc([N+](=O)[O-])ccc1NC(=O)CCN1C(=O)C2C3CCC(C3)C2C1=O` (stereo not drawn) belongs 6.61%.
Take `O=C(CNC(=O)c1ccco1)Nc1ccc(N2CCCCCC2)cc1`: the inhibition was 30.4%.
As to `O=C(CNCc1cccs1)Nc1ccc(S(=O)(=O)N2CCCCC2)cc1`, the inhibition is 14.5%.
To `S=C(NCc1ccco1)Nc1ccc(Oc2ccccc2)cc1` belongs 1.09%.
Under `CC(=O)c1ccc(NC(=O)CNCc2cccs2)cc1` stands 28.6%; under `O=C(NCc1ccco1)c1ccc(Oc2ccccc2)cc1`, 1.55%; under `O=C(Cc1ccccc1)Nc1ccc(N2CCCCC2)cc1`, 1.26%.
To `COc1ccc(C)cc1NC(=O)CNCc1cccs1` belongs 0.81%.
`COc1ccc(NC(=O)Cc2cccs2)c(OC)c1`: the inhibition was 8.99%.
Under `CCCOC(=O)C(C)n1cnc2scc(-c3ccc(C)cc3)c2c1=O` (stereo not drawn) stands 8.26%.
On to `N#CC(=C(O)CN1CCN(c2ccccc2F)CC1)c1nc(-c2ccccc2)cs1`, for which the inhibition is 6.97%.
To `CCOC(=O)CSc1nc2ccc(N3CCOCC3)cc2c(=O)n1Cc1ccccc1` belongs 1.81%.
To `O=C1NCC(NC(=O)C(F)(F)F)c2cc3c(cc21)OCO3` (stereo not drawn) belongs -0.85%; to `CCN1C(=O)[C@H]2[C@H]3CN=C(SCc4ccccc4)N3[C@@](C)(C(=O)OC)[C@H]2C1=O`, 13.1%.
Under `Cc1ccc(C(=O)c2c(NC(=O)CSc3nnc(N)s3)sc3c2CCCC3)cc1` stands -2.45%; under `CCN(CC)C(=O)C(=O)Nc1ccc(Oc2ccccc2)cc1`, 2.61%.
In the case of `CCOC(=O)N1CCN(CC(=O)Nc2ccc(Oc3ccccc3)cc2)CC1`, the inhibition was 5.48%.
To `Cc1ccc(-c2nc3cnccn3c2Nc2ccc3c(c2)OCCO3)o1` belongs 12.5%.
Under `COc1ccc(-n2cccc2C=O)cc1` stands 4.9%; under `O=C(O)c1cccc(-n2cccc2/C=C\[N+](=O)[O-])c1`, 26.7%.
On to `CN(C)c1ccc(-n2cccc2/C=N/n2cnnc2)cc1`, for which the inhibition was 9.83%.
Under `CCOc1ccc(-n2cccc2C=O)cc1` stands 4.88%; under `CC(=O)NC(Cc1ccccc1C)C(=O)NC1CCN(c2nnnn2-c2ccccc2)CC1` (stereo not drawn), 3.78%.
Under `C#CCO[C@@H]1C[C@H](n2ccc(NC(=O)c3ccccc3)nc2=O)O[C@@H]1CO` stands 7.23%; under `CSc1ncccc1C(=O)N1CCCC(N2CCN(c3ccccc3C)CC2)C1` (stereo not drawn), 10.5%; under `O=C(NC(c1ccccc1)c1ccccc1)C1CCCN(S(=O)(=O)c2cnc[nH]2)C1` (stereo not drawn), 1.47%.
Under `C=CCc1ccc(OCCOCCNCCOC)c(OC)c1` stands 8.29%; under `C=CCc1ccc(OCCOCCN(C)C)c(OC)c1`, 11.5%.
For `COc1cccc(NC(=O)COc2ccc(C(=S)N3CCN(C)CC3)cc2OC)c1`, the inhibition is 7.49%.
To `Cc1ccc(NC(=O)CSc2nn(-c3ccccc3)c(=S)s2)cc1S(=O)(=O)N(C)C` belongs 2.35%.
`O=C(c1ccccc1F)N1CCN(C(=O)C2CC2)CC1`: the inhibition is 3.19%.
To `CC1(C)O[C@@H]2[C@H](O1)[C@@H](COS(=O)(=O)O)O[C@H]2n1cnc2c(=O)[nH]cnc21` belongs 7.41%; to `CC1(C)O[C@@H]2[C@H](O1)[C@@H](COS(=O)(=O)O)O[C@H]2n1ccc(=O)[nH]c1=O`, 2.43%.
Under `CC1CN(S(=O)(=O)N(C)C)CCN1S(=O)(=O)N(C)C` (stereo not drawn) stands 5.65%; under `CCOC(=O)c1c(N)sc(-c2ccccc2)c1C`, 27.2%; under `COC(=O)c1c(N)sc(Cc2ccccc2)c1C`, 7.62%.
Under `CC(C)c1ccc(N2C(=O)CC(Sc3ncccn3)C2=O)cc1` (stereo not drawn) stands 1.68%; under `O=S(=O)(c1ccccc1)N1CCN(S(=O)(=O)c2ccccc2)C1`, 3.12%; under `CC1=C(C)CS(=O)N(S(=O)(=O)c2ccccc2)C1` (stereo not drawn), 30.6%.
Turning to `Cc1cccc(C(=O)NCC(c2ccc(F)cc2)N2CCOCC2)c1` (stereo not drawn), the inhibition was 3.85%.
To `Cc1ccc(C)c(CSc2ncccc2C(=O)O)c1` belongs 9.95%; to `NC(=O)c1ccc2c(c1)OCCO2`, -2.13%.
To `O=C(c1ccccc1)c1ccc2c(c1)OCCOCCOCCOCCO2` belongs -8.09%.
Under `O=C(Nc1cccnc1)c1cccc(NC(=O)c2ccco2)c1` stands 11.1%; under `O=C(Nc1cccc(S(=O)(=O)Nc2ccccc2F)c1)c1ccco1`, 0.67%; under `N#Cc1cc([N+](=O)[O-])ccc1NCCCn1ccnc1`, -2.38%.
`CCOCCCNC(=O)CCc1nnc2n(CCC(C)C)c(=O)c3ccccc3n12`: the inhibition was 7.91%.
Under `Cn1c(=O)c2ccccc2n2c(CCl)nnc12` stands -0.09%; under `CCCCCn1c(=O)c2ccccc2n2c(CCl)nnc12`, 1.94%; under `Cc1nnc2n(-c3ccccc3)c(=O)c3ccccc3n12`, 9.66%.
To `Cc1ccccc1-n1c(=O)c2ccccc2n2c(=O)[nH]nc12` belongs 3.11%.
To `Cc1ccccc1-n1c(=O)c2ccccc2n2cnnc12` belongs 2.97%.
Consider `CN1CCN(C(=O)/C(=C/c2ccco2)NC(=O)c2ccccc2)CC1`, for which the inhibition is 3.42%.
Consider `CC1CCCCN1C(=O)NC1CC(=O)N(c2ccc3c(c2)OCCO3)C1` (stereo not drawn), for which the inhibition was 4.77%.
To `CCCOc1ccc(C(=O)ON=C2CCN(C)CC2)cc1` belongs 5.39%; to `Cc1ccc(-c2csc3ncnc(N4CCN(Cc5ccccc5)CC4)c23)cc1`, 4.03%.
Under `O=C(CN1C(=O)NC2(CCOc3ccccc32)C1=O)c1ccc[nH]1` (stereo not drawn) stands -0.33%; under `COc1ccccc1CNc1nc2nc(C)c(Cl)c(=O)n2[nH]1`, 3.76%; under `Cc1nc2sc(C(c3cccs3)N3CCN(C(=O)c4ccco4)CC3)c(O)n2n1` (stereo not drawn), 1.66%.
Take `Cc1cc(O)c(C(=O)Cc2csc(C)n2)c(O)c1`: the inhibition is 1.16%.
To `CCc1cc(/C(Cc2ccccn2)=N\Nc2ccccc2)c(O)cc1O` belongs 5.83%; to `CCc1cc(C(=O)Cc2ccccn2)c(O)cc1O`, -7.09%; to `CCc1cc(/C(Cc2ccc3ccccc3n2)=N\O)c(O)cc1O`, 22.8%.
To `CCc1cc2c(=O)c(-c3cscn3)coc2cc1O` belongs -2.61%; to `Cc1cc(O)cc(O)c1C(=O)Cc1cscn1`, 7.26%; to `CCOC(=O)N1CCC(=NNC(=O)NC2CCCCC2)CC1`, -0.13%.
To `Cn1c(=O)n(C)c2cc(/C=N/N=C3/NC(=O)C(CC(=O)O)S3)ccc21` (stereo not drawn) belongs 11.1%; to `Nn1c(SCC(=O)NCC2CCCO2)nnc1-c1cc(Cl)ccc1Cl` (stereo not drawn), 5.2%; to `COc1ccccc1OCC(=O)NNC(=O)CSC(=S)N1CCCC1`, 8.8%.
In the case of `CC(C)C(NC(=O)CNC(=O)OC(C)(C)C)C(=O)NCc1ccc(Cl)cc1` (stereo not drawn), the inhibition was 4.12%.
To `c1ccc(OCCCCN2CCCCC2)cc1` belongs 12.9%; to `COc1ccc(OCCOCCN2CCc3ccccc3C2)cc1`, 28.9%.
To `c1ccc(COc2ccc(OCCCN3CCCC3)cc2)cc1` belongs 15.1%; to `COc1ccc(OCCOCCN2CCOCC2)cc1`, 12.8%.
To `CN1CCN(CCOc2ccc(Cc3ccccc3)cc2)CC1` belongs 10.6%; to `CCOc1cccc(OCCOCCN2CCCC2)c1`, 25%.
Turning to `CCN1CCN(CCOCCOc2ccccc2)CC1`, the inhibition was 28.1%.
Under `CCOc1ccc(OCCN2CCCCC2)cc1` stands 19.4%; under `CC(Sc1nnc(-c2ccccc2F)n1C)C(=O)NC1CCCCC1` (stereo not drawn), 6.18%; under `CCOC(=O)c1c(C)sc(Sc2ccc(Cl)cc2[N+](=O)[O-])c1OC`, 4.34%.
To `Cc1ccnc(SC2CC(=O)N(c3ccc(F)cc3)C2=O)n1` (stereo not drawn) belongs 1.56%.
Under `C(=N\N=C\c1ccccn1)/c1ccccn1` stands 3.13%; under `COc1ccc(CN(C)C(=O)[C@H](Cc2ccccc2)NC(=O)c2ccco2)c(OC)c1`, 0.3%; under `COCCCNC(=O)CC1C[C@H](C(=O)N2CCOCC2)[C@@]2(C)c3[nH]c4ccc(OC)cc4c3CCN2C1=O` (stereo partly drawn), 8.55%.
Consider `Cc1ccccc1N(CC(=O)N/N=C/c1cc(Br)c(C)o1)S(C)(=O)=O`, for which the inhibition was 4.93%.
For `O=S(=O)(NCCN1CCOCC1)c1ccc2c(c1)OCCO2`, the inhibition was 3.86%.
Under `C/C(=N\NC(=O)C1(C)CC1(Br)Br)c1cccc(NC(=O)c2ccc(C)o2)c1` (stereo not drawn) stands 5.18%; under `O=C(C1=NN[C@@H]2C(=O)N(Cc3ccccc3)C(=O)[C@H]12)c1ccc([N+](=O)[O-])cc1`, 14.7%; under `COc1ccc(/C=C2\SC(N3CCc4ccccc4C3)=NC2=O)cc1OC`, 10.4%.
Under `O=C(CCC(=O)c1cccs1)NCC(c1ccc(F)cc1)N1CCOCC1` (stereo not drawn) stands 4.84%; under `Cc1cccc(N2CCN(C(=O)c3ccc4c(c3)c(C)c(C)n4C)CC2C)c1` (stereo not drawn), -37%.
